# Measured values published in article PMC7862700, “An all-to-all approach to the identification of sequence-specific readers for epigenetic DNA modifications on cytosine”.
# Tests used:
# Experiment in all cases: DAPPL (digital affinity profiling via proximity ligation, sequencing); 10 mM Tris-HCl pH 7.5, 50 mM NaCl, 1 mM DTT, 4% glycerol, room temperature, 30 min; GST-TFs on glutathione beads, 16-mer random dsDNA library, 0.1% formaldehyde crosslink after washing; high values mean tight binding
# Settings in all cases: protein: recombinant; tags: N-terminal GST; dsDNA, one strand shown
# ELK1 = target: T1, ELK1 (Homo sapiens, UniProt P19419 1-428)
# T1 sequence: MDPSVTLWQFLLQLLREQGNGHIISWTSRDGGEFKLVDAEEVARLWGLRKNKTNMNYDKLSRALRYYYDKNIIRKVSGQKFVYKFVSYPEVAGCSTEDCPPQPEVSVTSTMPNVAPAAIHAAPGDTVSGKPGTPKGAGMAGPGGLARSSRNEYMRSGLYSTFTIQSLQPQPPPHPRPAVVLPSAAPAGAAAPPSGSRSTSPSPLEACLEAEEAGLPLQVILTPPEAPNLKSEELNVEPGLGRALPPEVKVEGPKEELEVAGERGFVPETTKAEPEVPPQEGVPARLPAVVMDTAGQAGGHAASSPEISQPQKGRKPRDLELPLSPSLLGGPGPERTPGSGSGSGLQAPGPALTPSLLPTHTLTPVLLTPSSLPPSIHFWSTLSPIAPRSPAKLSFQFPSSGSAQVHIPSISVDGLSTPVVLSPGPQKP
# Procedure, shortened: (§1)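 Human transcription factors fused to GST were expressed in yeast, captured on glutathione beads, given DNA barcodes and pooled with a GST-only negative control. Pools were incubated with 200 nmole of a 16-mer random double-stranded DNA library in Tris/NaCl/DTT/glycerol buffer at room temperature for 30 min. They were then washed, crosslinked with 0.1% formaldehyde, proximity-ligated (BsaI/T4 ligase, 1 h, 37 °C), PCR-amplified and sequenced on an Illumina NextSeq500. Binding signal is each 6-mer's read frequency for a factor divided by its frequency for the GST control.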
# GABPA = target: T2, GABPA (Homo sapiens, UniProt Q06546 1-454)
# T2 sequence: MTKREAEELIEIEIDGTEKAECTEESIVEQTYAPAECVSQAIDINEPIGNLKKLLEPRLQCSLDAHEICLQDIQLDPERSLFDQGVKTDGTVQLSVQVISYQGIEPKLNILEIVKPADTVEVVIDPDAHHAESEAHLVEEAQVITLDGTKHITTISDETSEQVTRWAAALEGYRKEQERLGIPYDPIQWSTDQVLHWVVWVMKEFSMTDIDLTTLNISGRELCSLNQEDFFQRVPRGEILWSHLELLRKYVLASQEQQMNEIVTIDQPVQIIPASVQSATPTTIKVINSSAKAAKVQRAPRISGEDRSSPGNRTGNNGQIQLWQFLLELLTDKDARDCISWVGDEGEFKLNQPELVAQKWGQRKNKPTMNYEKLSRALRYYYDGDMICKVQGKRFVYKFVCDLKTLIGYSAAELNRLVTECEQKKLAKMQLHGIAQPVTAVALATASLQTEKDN
# Procedure, shortened: as §1
# ERG = target: T3, ERG (Homo sapiens, UniProt P11308 1-479)
# T3 sequence: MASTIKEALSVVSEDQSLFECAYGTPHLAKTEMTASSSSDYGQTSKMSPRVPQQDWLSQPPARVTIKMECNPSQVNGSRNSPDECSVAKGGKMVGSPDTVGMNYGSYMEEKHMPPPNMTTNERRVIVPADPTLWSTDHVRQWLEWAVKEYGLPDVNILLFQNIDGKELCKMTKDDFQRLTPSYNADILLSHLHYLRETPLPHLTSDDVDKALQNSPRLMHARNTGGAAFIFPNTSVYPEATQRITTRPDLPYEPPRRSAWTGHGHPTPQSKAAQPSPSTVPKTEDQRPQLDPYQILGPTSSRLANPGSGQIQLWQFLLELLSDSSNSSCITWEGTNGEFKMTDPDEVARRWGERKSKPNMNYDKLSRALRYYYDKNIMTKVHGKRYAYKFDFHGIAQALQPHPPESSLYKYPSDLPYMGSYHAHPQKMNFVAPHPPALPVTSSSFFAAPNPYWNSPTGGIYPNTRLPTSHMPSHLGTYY
# Procedure, shortened: as §1
# ELF1 = ELF1 (Homo sapiens, UniProt P32519 1-619)
# ELF1, sequence (P32519 whole entry): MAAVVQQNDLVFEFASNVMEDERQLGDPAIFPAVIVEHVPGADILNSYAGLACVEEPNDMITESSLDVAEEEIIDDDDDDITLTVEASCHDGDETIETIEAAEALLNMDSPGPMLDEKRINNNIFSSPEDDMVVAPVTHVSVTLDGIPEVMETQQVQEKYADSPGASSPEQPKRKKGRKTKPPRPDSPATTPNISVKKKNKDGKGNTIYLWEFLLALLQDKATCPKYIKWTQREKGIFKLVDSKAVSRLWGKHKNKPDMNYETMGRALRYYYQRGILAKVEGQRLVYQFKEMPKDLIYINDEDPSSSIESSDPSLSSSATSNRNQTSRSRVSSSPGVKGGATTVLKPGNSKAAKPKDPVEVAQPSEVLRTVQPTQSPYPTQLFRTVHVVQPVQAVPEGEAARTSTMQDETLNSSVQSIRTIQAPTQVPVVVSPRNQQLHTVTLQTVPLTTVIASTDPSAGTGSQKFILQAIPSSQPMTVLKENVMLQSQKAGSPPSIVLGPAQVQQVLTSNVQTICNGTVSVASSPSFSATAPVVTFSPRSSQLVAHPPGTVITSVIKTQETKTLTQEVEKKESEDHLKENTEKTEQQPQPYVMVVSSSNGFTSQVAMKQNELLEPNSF
# Procedure, shortened: as §1
# EHF = target: T4, EHF (Homo sapiens, UniProt Q9NZC4 1-300)
# T4 sequence: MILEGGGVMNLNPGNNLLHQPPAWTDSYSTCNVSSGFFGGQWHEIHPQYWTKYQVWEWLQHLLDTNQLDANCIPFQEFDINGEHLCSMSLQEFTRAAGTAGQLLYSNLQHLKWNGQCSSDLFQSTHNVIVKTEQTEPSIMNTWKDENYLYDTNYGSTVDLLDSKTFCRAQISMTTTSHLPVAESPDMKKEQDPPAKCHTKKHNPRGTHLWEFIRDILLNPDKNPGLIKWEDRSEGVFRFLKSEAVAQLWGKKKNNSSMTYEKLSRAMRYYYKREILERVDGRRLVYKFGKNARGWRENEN
# Procedure, shortened: as §1
# SPIB = SPIB (Homo sapiens, UniProt Q01892 1-262)
# SPIB, sequence (Q01892 whole entry): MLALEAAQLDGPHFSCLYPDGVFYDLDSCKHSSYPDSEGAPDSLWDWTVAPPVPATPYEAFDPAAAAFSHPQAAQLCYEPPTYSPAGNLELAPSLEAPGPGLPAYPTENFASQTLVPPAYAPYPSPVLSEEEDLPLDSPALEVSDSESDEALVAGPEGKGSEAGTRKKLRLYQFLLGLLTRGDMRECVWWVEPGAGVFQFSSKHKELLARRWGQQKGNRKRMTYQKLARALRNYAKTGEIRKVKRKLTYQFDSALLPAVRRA
# Procedure, shortened: as §1
# FEV = target: T5, FEV (Homo sapiens, UniProt Q99581 1-238)
# T5 sequence: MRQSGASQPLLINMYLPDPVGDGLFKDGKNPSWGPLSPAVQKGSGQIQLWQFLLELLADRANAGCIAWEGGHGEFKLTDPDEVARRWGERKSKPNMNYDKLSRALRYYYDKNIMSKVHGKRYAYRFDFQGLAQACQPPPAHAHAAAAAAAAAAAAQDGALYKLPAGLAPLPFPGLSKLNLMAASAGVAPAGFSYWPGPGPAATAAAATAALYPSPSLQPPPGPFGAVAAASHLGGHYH
# Procedure, shortened: as §1
# ETV5 = ETV5 (Homo sapiens, UniProt P41161 1-510)
# ETV5, sequence (P41161 whole entry): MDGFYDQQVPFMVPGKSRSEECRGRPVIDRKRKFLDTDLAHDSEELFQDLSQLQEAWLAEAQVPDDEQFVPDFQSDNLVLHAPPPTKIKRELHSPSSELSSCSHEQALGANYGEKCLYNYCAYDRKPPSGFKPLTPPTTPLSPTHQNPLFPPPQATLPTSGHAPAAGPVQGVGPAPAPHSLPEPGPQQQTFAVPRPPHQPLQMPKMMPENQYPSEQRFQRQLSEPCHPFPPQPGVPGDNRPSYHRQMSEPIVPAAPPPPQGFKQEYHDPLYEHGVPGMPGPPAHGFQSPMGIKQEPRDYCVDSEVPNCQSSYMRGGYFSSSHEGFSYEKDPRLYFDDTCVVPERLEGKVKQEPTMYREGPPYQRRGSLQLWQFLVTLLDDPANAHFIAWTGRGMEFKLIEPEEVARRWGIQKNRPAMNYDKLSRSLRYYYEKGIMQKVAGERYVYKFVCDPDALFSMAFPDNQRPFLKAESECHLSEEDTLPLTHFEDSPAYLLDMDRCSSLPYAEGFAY
# Procedure, shortened: as §1
# ELF4 = ELF4 (Homo sapiens, UniProt Q99607 1-663)
# ELF4, sequence (Q99607 whole entry): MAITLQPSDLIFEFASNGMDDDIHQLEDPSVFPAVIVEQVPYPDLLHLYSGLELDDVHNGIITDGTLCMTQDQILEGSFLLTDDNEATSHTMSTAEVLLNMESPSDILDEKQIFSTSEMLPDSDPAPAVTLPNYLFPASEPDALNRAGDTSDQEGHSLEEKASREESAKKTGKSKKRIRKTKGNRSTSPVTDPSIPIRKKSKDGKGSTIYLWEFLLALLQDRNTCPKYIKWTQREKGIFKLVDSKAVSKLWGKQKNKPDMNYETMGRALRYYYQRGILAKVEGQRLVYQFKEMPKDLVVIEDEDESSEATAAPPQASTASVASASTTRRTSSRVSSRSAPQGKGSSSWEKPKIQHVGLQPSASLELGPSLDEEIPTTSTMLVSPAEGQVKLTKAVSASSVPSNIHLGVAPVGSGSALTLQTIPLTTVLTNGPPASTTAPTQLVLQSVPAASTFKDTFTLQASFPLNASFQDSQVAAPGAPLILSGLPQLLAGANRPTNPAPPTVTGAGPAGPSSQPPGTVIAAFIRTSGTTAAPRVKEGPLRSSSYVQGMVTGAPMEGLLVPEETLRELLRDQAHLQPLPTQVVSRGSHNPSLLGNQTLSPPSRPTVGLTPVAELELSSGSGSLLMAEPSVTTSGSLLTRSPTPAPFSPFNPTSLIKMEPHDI
# Procedure, shortened: as §1
# ELK4 = target: T6, ELK4 (Homo sapiens, UniProt P28324-2 1-405)
# T6 sequence: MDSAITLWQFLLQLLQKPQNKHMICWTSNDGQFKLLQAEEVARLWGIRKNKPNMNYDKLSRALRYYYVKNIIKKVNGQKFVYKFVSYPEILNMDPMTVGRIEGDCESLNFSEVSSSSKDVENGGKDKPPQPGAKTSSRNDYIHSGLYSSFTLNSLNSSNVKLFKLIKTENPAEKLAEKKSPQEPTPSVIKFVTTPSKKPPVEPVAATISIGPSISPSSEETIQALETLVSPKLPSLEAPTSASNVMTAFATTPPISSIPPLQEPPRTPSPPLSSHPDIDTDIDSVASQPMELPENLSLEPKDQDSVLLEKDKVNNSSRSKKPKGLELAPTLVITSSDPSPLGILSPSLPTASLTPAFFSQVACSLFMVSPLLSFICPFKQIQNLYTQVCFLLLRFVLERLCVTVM
# Procedure, shortened: as §1
# ELF3 = target: T7, ELF3 (Homo sapiens, UniProt P78545 1-371)
# T7 sequence: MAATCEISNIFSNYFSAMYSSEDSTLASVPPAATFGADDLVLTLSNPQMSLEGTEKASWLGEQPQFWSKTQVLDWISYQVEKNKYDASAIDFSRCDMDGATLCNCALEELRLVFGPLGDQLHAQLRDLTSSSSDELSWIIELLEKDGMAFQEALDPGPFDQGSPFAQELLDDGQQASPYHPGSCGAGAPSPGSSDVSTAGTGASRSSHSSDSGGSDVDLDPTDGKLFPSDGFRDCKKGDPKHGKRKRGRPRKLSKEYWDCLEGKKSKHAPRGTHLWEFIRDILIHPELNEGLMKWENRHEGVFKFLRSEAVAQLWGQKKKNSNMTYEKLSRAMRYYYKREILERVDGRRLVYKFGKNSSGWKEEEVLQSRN
# Procedure, shortened: as §1
# ETV3L = target: T8, ETV3L (Homo sapiens, UniProt Q6ZN32 1-361)
# T8 sequence: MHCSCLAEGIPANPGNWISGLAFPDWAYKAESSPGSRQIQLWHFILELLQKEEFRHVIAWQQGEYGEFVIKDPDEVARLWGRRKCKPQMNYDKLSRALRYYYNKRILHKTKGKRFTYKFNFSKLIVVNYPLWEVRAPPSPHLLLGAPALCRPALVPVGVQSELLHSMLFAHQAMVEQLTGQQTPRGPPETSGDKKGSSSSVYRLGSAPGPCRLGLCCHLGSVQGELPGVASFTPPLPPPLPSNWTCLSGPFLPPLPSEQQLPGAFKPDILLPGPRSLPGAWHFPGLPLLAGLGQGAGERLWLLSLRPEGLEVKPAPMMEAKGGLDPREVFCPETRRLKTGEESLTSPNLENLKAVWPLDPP
# Procedure, shortened: as §1
# SPDEF = target: T9, SPDEF (Homo sapiens, UniProt O95238 1-335)
# T9 sequence: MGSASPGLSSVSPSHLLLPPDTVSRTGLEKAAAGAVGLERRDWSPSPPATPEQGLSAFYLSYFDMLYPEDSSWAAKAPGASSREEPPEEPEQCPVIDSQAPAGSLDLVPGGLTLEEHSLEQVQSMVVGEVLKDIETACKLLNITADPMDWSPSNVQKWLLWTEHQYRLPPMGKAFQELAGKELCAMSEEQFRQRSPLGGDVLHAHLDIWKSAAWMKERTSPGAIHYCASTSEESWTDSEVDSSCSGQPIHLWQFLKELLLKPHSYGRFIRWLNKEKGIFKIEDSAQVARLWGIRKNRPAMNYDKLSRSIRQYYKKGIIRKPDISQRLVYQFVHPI
# Procedure, shortened: as §1
# ETV7 = target: T10, ETV7 (Homo sapiens, UniProt Q9Y603 1-341)
# T10 sequence: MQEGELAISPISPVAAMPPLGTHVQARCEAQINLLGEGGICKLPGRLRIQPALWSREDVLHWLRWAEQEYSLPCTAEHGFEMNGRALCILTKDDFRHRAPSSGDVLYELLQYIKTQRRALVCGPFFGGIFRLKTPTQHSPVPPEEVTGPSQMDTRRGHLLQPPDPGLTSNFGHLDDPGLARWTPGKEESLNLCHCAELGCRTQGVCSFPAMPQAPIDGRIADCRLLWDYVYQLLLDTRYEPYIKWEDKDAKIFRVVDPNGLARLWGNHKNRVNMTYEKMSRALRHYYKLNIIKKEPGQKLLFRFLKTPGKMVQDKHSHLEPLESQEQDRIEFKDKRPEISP
# Procedure, shortened: as §1
# ETV6 = ETV6 (Homo sapiens, UniProt P41212 1-452)
# ETV6, sequence (P41212 whole entry): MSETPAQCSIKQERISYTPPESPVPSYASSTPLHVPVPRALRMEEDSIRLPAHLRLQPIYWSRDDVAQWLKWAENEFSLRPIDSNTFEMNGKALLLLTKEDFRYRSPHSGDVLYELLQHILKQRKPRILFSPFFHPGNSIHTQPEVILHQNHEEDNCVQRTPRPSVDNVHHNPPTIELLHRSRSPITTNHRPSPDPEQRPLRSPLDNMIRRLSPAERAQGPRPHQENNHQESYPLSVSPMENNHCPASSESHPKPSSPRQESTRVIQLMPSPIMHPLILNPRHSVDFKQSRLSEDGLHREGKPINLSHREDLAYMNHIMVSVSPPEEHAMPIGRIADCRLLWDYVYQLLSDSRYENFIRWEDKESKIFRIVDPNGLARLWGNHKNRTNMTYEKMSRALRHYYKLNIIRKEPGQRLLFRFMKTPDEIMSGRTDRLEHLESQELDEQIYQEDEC
# Procedure, shortened: as §1
sequence,measurement,setting,value
GTACGA,binding signal,ELK1,"1.03 fold enrichment (6-mer frequency, TF over GST control)"
same,binding signal,GABPA,"1.14 fold enrichment (6-mer frequency, TF over GST control)"
same,binding signal,ERG,"1.04 fold enrichment (6-mer frequency, TF over GST control)"
same,binding signal,ELF1,"1.08 fold enrichment (6-mer frequency, TF over GST control)"
same,binding signal,EHF,"1.04 fold enrichment (6-mer frequency, TF over GST control)"
same,binding signal,SPIB,"1.05 fold enrichment (6-mer frequency, TF over GST control)"
same,binding signal,FEV,"1.01 fold enrichment (6-mer frequency, TF over GST control)"
same,binding signal,ETV5,"1.02 fold enrichment (6-mer frequency, TF over GST control)"
same,binding signal,ELF4,"1.11 fold enrichment (6-mer frequency, TF over GST control)"
same,binding signal,ELK4,"1.04 fold enrichment (6-mer frequency, TF over GST control)"
same,binding signal,ELF3,"1.11 fold enrichment (6-mer frequency, TF over GST control)"
same,binding signal,ETV3L,"1.09 fold enrichment (6-mer frequency, TF over GST control)"
same,binding signal,SPDEF,"1.02 fold enrichment (6-mer frequency, TF over GST control)"
same,binding signal,ETV7,"1.16 fold enrichment (6-mer frequency, TF over GST control)"
same,binding signal,ETV6,"1.05 fold enrichment (6-mer frequency, TF over GST control)"
